Drawing on PubChem BioAssay (NCI), this text covers growth inhibition for 33 compounds.

Assay [1] can be described thus: NCI Yeast Anticancer Drug Screen. Data for the rad50 strain (AID 155).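 Note: 0% = growth of vehicle-only cultures of the same strain.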 The following applies: S. cerevisiae rad50 strain growth inhibition; at 50.0 µM; stronger effect = higher value. The method, boiled down: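 Growth of the mutant yeast was measured after compound exposure and referenced to vehicle-treated cultures.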
Assay [2] in a line: NCI Yeast Anticancer Drug Screen. Data for the mec2-1 strain (AID 157). The following applies: S. cerevisiae mec2-1 strain, at 50.0 µM, stronger effect = higher value. The method, boiled down: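 Using mec2-1 yeast: add compound, measure growth, express inhibition versus vehicle-treated cultures.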
Assay [3] is described as follows: NCI Yeast Anticancer Drug Screen. Data for the sgs1 mgt1 strain (AID 161).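 Note: 0% = growth of cultures given vehicle only.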 The following applies: S. cerevisiae sgs1 mgt1 strain, at 50.0 µM, stronger effect = higher value. The method, boiled down: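 Yeast cells carrying a defined DNA-repair defect were exposed to test compounds. Growth inhibition was measured relative to vehicle-treated controls.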
Assay [4] is described as follows: NCI Yeast Anticancer Drug Screen. Data for the cln2 rad14 strain (AID 165).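 Note: 0% = growth equal to vehicle treated cultures.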 The following applies: S. cerevisiae cln2 rad14 strain, at 50.0 µM, stronger effect = higher value. The method, boiled down: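 Yeast strain cln2 rad14, bearing defects in cell cycle control and DNA repair, serves as the test system; values reflect growth inhibition compared with vehicle.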
The nature of assay [5]: NCI Yeast Anticancer Drug Screen. Data for the bub3 strain (AID 167). The following applies: S. cerevisiae bub3 mutant strain, at 50.0 µM, stronger effect = higher value. Summed up: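 Whole-cell yeast assay. The mutant strain was incubated with compounds, and growth inhibition was determined by comparison with vehicle-treated cells.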
Assay [6] in a line: NCI Yeast Anticancer Drug Screen. Data for the mlh1 rad18 strain (AID 175). The following applies: S. cerevisiae mlh1 rad18 strain growth inhibition; at 50.0 µM; stronger effect = higher value. Summed up:
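Steps: expose repair-defective yeast to compound; measure growth; express inhibition against vehicle-treated controls.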

The panel holds about 79,000 compounds, 15% with a hit somewhere; the sample as a whole holds those more often. Values without a mark were called inactive. Active and inactive are the calls of the source. Cut-off read from the data, not from the text of the source: active = growth inhibition above about 70%; inactive = the rest.

With `Nc1cc2ccccc2c(O)c1O`, the growth inhibition in assay [1] was 32.1%; in assay [2] it was 35%; in assay [3], 39.1%; in assay [4], 20.7%; in assay [5] it was 38%; in assay [6], 14.2%.
Take `CC(=O)NC(CCC(=O)c1ccccc1)C(=O)O` (centres undefined): the growth inhibition in assay [1] is 18.1%; in assay [2] it was -4.95%; in assay [3] it was 17.3%; in assay [4], 5.05%; in assay [5], 0%; in assay [6] it was 16%.
`CC1CCC(C(C)(C)[N+](C)(C)C)CC1` (centres undefined): the growth inhibition in assay [1] was 40.2%; in assay [2], 17.6%; in assay [3] it was 23.9%; in assay [4], 10.6%; in assay [5], 47.2%; in assay [6], 36.4%.
For the compound `COc1cccc2c1Cc1ccccc1-2`, the growth inhibition is 50.3% in assay [1]; -3.6% in assay [2]; 13.3% in assay [3]; 12.8% in assay [4]; 43.1% in assay [5]; 24.4% in assay [6].
For the compound `Cc1ccc(S(=O)(=O)Oc2ccc3sc4c(CO)ccc(NCCN(C)C)c4c(=O)c3c2)cc1`, the growth inhibition in assay [1] was 6.05%; in assay [2], 26.4%; in assay [3], 12.2%; in assay [4], 21.6%; in assay [5], 22.4%; in assay [6], 1.55%.
On to `O=C(OCC1CCCO1)c1ccc([N+](=O)[O-])cc1` (centres undefined), for which the growth inhibition was 2.05% in assay [1]; 21.6% in assay [2]; 12.9% in assay [3]; 9.7% in assay [4]; 30.9% in assay [5]; 12.3% in assay [6].
For the compound `CCOc1ccc2c(c1)c(C)cc(C)[n+]2CC`, the growth inhibition in assay [1] is 4.45%; in assay [2], -41%; in assay [3] it was -13.2%; in assay [4], -7.9%; in assay [5] it was 13%; in assay [6], -3.4%.
As to `NC(=O)NCCO`, the growth inhibition was -17.5% in assay [1]; 4.1% in assay [2]; 13.8% in assay [3]; -18.6% in assay [4]; 13.3% in assay [6].
As for `COC1OC(C(COC(C)=O)OC(C)=O)C(OC(C)=O)C(OC(C)=O)C1OC(C)=O` (centres undefined), the growth inhibition was 13.8% in assay [1], 1.75% in assay [2], 4.35% in assay [3] and 52.2% in assay [5].
As for `Cc1ccc(OC(=O)c2ccccc2)cc1`, the growth inhibition in assay [1] is 9.3%; in assay [2], -9.65%; in assay [3] it was -18.6%; in assay [5] it was -8.6%; in assay [6], -14.6%.
For `CC(C)(C)NCCC(O)c1cc(C(F)(F)F)nc2c(C(F)(F)F)cccc12` (centres undefined), the growth inhibition is -4.3% in assay [1]; -36.1% in assay [2]; -22.4% in assay [3]; 21.1% in assay [4]; 0.15% in assay [6].
For the compound `CN(CCCN(C)CCC1CCCCC1)CCC1CCCCC1`, the growth inhibition is 11.2% in assay [1]; -1.05% in assay [2]; 0.1% in assay [3]; 2.15% in assay [5]; 7.7% in assay [6].
Take `CC(=O)c1cccs1`: the growth inhibition in assay [1] is -9.65%; in assay [2], -0.05%; in assay [3], 15.1%; in assay [4], -20.1%; in assay [6], 6.7%.
As to `NNC(=O)c1ccccc1N`, the growth inhibition is -1.8% in assay [1]; 4.35% in assay [2]; 27.1% in assay [3]; -11.2% in assay [4]; -1.55% in assay [6].
Take `Nc1ncc([N+](=O)[O-])cn1`: the growth inhibition is 1.9% in assay [1]; -4.7% in assay [2]; -29% in assay [3]; 5.6% in assay [5]; -9.45% in assay [6].
For `COC1CC(OC(=O)c2ccc([N+](=O)[O-])cc2)C(COC(=O)c2ccc([N+](=O)[O-])cc2)O1` (centres undefined) the same measures were 9.45%, 20.8%, 1.9%, -0.7% and 36.1%.
Regarding `S=C(NCc1ccccc1)N1CCC(CCCC2CCN(C(=S)NCc3ccccc3)CC2)CC1`, the growth inhibition in assay [1] is -9.45%; in assay [2], -32.1%; in assay [3], -3.6%; in assay [5], 2.85%.
Take `Nc1ccc(F)c(Cl)c1F`: the growth inhibition in assay [1] was -11%; in assay [2], -7.8%; in assay [3] it was -14.3%; in assay [5] it was -1.75%; in assay [6], -1.8%.
For `Cc1cc(C(=O)NN)c(C#N)c(=O)[nH]1`, the growth inhibition was 2.2% in assay [1]; -5.55% in assay [2]; -2.15% in assay [3]; -17.5% in assay [4]; -0.5% in assay [6].
`O=Cc1c(O)c2ccccc2[nH]c1=O`: the growth inhibition in assay [1] was -0.95%; in assay [2], 1.35%; in assay [3], -1.55%; in assay [5], 4.2%; in assay [6], 3.85%.
For `Cn1c(=O)c2nc3c(=O)n(C)c(=O)n(C)c3nc2n(C)c1=O`, the growth inhibition in assay [1] was -8%; in assay [2] it was -11.2%; in assay [3], -17.2%; in assay [4] it was -6.9%; in assay [6], -2.25%.
Consider `CCC(C)c1c(N)n(S(=O)(=O)c2ccc(C)cc2)oc1=O` (centres undefined), for which the growth inhibition was -25.2% in assay [1]; 6.8% in assay [2]; 6.4% in assay [3]; 16.6% in assay [5]; -3.45% in assay [6].
With `O=C(O)c1cc(I)ccc1O`, the growth inhibition in assay [1] is -6.65%; in assay [2], -0.3%; in assay [3], -1.25%; in assay [5], -12.7%; in assay [6] it was 26.9%.
For the compound `FC(F)(F)c1cc(NC2=NCCN=C(Nc3cc(C(F)(F)F)cc(C(F)(F)F)c3)SS2)cc(C(F)(F)F)c1`, the growth inhibition in assay [1] was -14.1%; in assay [2] it was -29.7%; in assay [3] it was -10.8%; in assay [4] it was -2%; in assay [6] it was -15.6%.
Turning to `CC(=O)N(CCCCCCN(C(C)=O)C(C)=O)C(C)=O`, the growth inhibition in assay [1] was -14.8%; in assay [2], -9.25%; in assay [3] it was -0.5%; in assay [5] it was -9.85%; in assay [6] it was -6.15%.
For `Oc1cc2ccccc2c(-c2c(O)c(O)cc3ccccc23)c1O` the same measures were 89.5% (active), 85% (active), 83.7% (active), 87% (active) and 91.7% (active).
With `CCCNS(=O)(=O)c1ccc(Cl)cc1`, the growth inhibition in assay [1] was 20.1%; in assay [2] it was -2.9%; in assay [3], -0.45%; in assay [4], 1.55%; in assay [6], -3.7%.
As to `Cc1ccc(C)c2c1CCC2=O`, the growth inhibition in assay [1] is 3.9%; in assay [2], 3.85%; in assay [3], 13.8%; in assay [5] it was 3.85%; in assay [6] it was 13.3%.
Take `NC(=S)N/N=C/c1ccc(OC(=O)COc2ccccc2)cn1`: the growth inhibition is -2.8% in assay [1]; -13.4% in assay [2]; 14.3% in assay [3]; -11% in assay [5]; 9.9% in assay [6].
As to `Oc1ccc(N=Cc2ccc(OCc3ccccc3)cc2)cc1`, the growth inhibition in assay [1] was 2.5%; in assay [2], -29.9%; in assay [3], 15.2%; in assay [5] it was 2.55%; in assay [6], -4.1%.
As for `CCOc1ccc(NC(=S)N2CCC(CCCC3CCN(C(=S)Nc4ccc(OCC)cc4)CC3)CC2)cc1`, the growth inhibition in assay [1] is -6.6%; in assay [2], -31.9%; in assay [3], -15.1%; in assay [4] it was 14.9%; in assay [6], -11.4%.
On to `Cc1ccc(S(=O)(=O)NC(=O)NCCSSCCNC(=O)NS(=O)(=O)c2ccc(C)cc2)cc1`, for which the growth inhibition was 10.6% in assay [1], -7.35% in assay [2], 12.6% in assay [3] and 18.6% in assay [5].
As to `CC(=O)c1cc(O)ccc1O`, the growth inhibition in assay [1] was -6.45%; in assay [2] it was -10.1%; in assay [3], 10.3%; in assay [5], -2.6%; in assay [6] it was 1.8%.
